Laboratory results: PubChem BioAssay (EPA / NIEHS)
The source made the active and inactive calls. Rule for the calls: active = hit-call score of the fitted dose curve at least 0.9, where 1 is the maximum; inactive = score below 0.9.

Key:
[1] = read-out: Matrix Metallopeptidase 9 (MMP9), MMP9 (gene 4318); experiment: BSK_KF3CT_MMP9: BioMAP Diversity Plus: KF3CT Assay for Matrix Metallopeptidase 9 (MMP9) Biomarker Activity (AID 2283074); settings: primary human keratinocytes with fibroblasts; actives raise or lower the signal;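 for AC50: MMP9 protein level quantified by ELISA in the co-culture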
Procedure, shortened: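 Human keratinocyte/foreskin fibroblast co-culture; compound added; 24 h; MMP-9 by ELISA; bidirectional fit vs DMSO baseline.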

[2] = read-out: urokinase plasminogen activator (uPA), PLAU (gene 5328); experiment: BSK_KF3CT_uPA: BioMAP Diversity Plus: KF3CT Assay for urokinase plasminogen activator (uPA) Biomarker Activity (AID 2283075); settings: primary human keratinocytes with fibroblasts; actives raise or lower the signal
Procedure, shortened: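 ELISA readout of uPA, analyzed for signal gain or loss relative to DMSO, from a human primary keratinocyte–foreskin fibroblast co-culture measured 24 h after chemical treatment.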

[3] = read-out: CD40, CD40 (gene 958); experiment: BSK_LPS_CD40: BioMAP Diversity Plus: LPS Assay for CD40 Biomarker Activity (AID 2283076); settings: primary human HUVEC with PBMC; actives raise or lower the signal
Procedure, shortened: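 In the LPS system of human endothelial cells with peripheral blood mononuclear cells, CD40 levels were read by ELISA 24 h post-treatment. Signal changes in either direction were fitted against the DMSO baseline, with parallel SRB protein staining.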

[4] = read-out: E-selectin (Homo sapiens) (UniProt P16581); experiment: BSK_LPS_Eselectin: BioMAP Diversity Plus: LPS Assay for Eselectin Biomarker Activity (AID 2283077); settings: primary human HUVEC with PBMC; actives raise or lower the signal
Procedure, shortened: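 E-selectin ELISA on LPS-stimulated endothelial cell/PBMC co-cultures, read 24 h post-treatment; gains and losses fitted against DMSO. Parallel SRB staining (0.1% SRB after 10% TCA fixation, 560 nm) flags overt cytotoxicity.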

[5] = read-out: Interleukin-8 (IL8), CXCL8 (gene 3576); experiment: BSK_LPS_IL8: BioMAP Diversity Plus: LPS Assay for Interleukin-8 (IL8) Biomarker Activity (AID 2283078); settings: primary human HUVEC with PBMC; actives raise or lower the signal
Procedure, shortened: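 ELISA read-out of IL-8 after 24 h chemical treatment of LPS-activated endothelial/PBMC human primary co-cultures. Changes either up or down relative to DMSO; overt cytotoxicity checked by sulforhodamine B staining in parallel wells.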

[6] = BSK_LPS_SRB: Viability Assessment in the BioMAP Diversity Plus: LPS Assay (AID 2283079); settings: primary human HUVEC with PBMC;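 note: total protein by sulforhodamine B absorbance as a cytotoxicity measure; measured one day after compound addition; fitted in both directions against DMSO so loss or gain of signal counts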
Procedure, shortened: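 SRB viability endpoint: cells fixed with 10% TCA, stained with 0.1% SRB, read at 560 nm, 24 h post-dose. HUVEC/PBMC co-culture; signal change in either direction scored relative to DMSO.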

[7] = read-out: Interleukin-1 alpha (IL1a), IL1A (gene 3552); experiment: BSK_LPS_IL1a: BioMAP Diversity Plus: LPS Assay for Interleukin-1 alpha (IL1a) Biomarker Activity (AID 2283080); settings: primary human HUVEC with PBMC; actives raise or lower the signal
Procedure, shortened: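 Readout is IL-1a level by ELISA, 24 h post-dose, fitted as gain or loss relative to DMSO. System: LPS-activated human primary co-culture of vascular endothelium and peripheral blood mononuclear cells, with parallel SRB total-protein cytotoxicity.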

[8] = read-out: Monocyte Chemoattractant Protein-1 (MCP1), CCL2 (gene 6347); experiment: BSK_LPS_MCP1: BioMAP Diversity Plus: LPS Assay for Monocyte Chemoattractant Protein-1 (MCP1) Biomarker Activity (AID 2283081); settings: primary human HUVEC with PBMC; actives raise or lower the signal;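 for AC50: secreted MCP-1 protein quantified by ELISA in culture supernatant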
Procedure, shortened: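 Secreted MCP-1 read by ELISA at 24 h post-dosing in an LPS-activated co-culture of endothelial cells with peripheral blood mononuclear cells. Fits run in both directions, DMSO as baseline; parallel SRB staining tracks overt cytotoxicity.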

[9] = BSK_LPS_PGE2: BioMAP Diversity Plus: LPS Assay for Prostaglandin E2 (PGE2) Biomarker Activity (AID 2283082); settings: primary human HUVEC with PBMC; actives raise or lower the signal;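 for AC50: secreted prostaglandin E2 measured by ELISA in LPS-stimulated co-culture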
Procedure, shortened: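 HUVEC plus human PBMC co-culture stimulated with LPS; secreted PGE2 quantified by ELISA 24 h after chemical dosing. Activity fitted bidirectionally against DMSO baseline; parallel SRB staining (0.1% SRB after 10% TCA fixation, 560 nm) flags overt cytotoxicity.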

[10] = read-out: Macrophage colony-stimulating factor (MCSF), CSF1 (gene 1435); experiment: BSK_LPS_MCSF: BioMAP Diversity Plus: LPS Assay for Macrophage colony-stimulating factor (MCSF) Biomarker Activity (AID 2283083); settings: primary human HUVEC with PBMC; actives raise or lower the signal
Procedure, shortened: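 Bidirectional fitting against DMSO was applied to M-CSF levels read by ELISA at 24 h post-dose. The system pairs human umbilical vein endothelium with peripheral blood mononuclear cells; parallel SRB staining tracked cytotoxicity.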

[11] = read-out: Tissue Factor, F3 (gene 2152); experiment: BSK_LPS_TissueFactor: BioMAP Diversity Plus: LPS Assay for Tissue Factor Biomarker Activity (AID 2283084); settings: primary human HUVEC with PBMC; actives raise or lower the signal
Procedure, shortened: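 Compound was added to an endothelial cell/PBMC co-culture, and after 24 h tissue factor (CD142) was read by ELISA. Gain or loss of signal was fitted against a DMSO baseline, and parallel SRB staining (560 nm) tracked overt cytotoxicity.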

[12] = read-out: Tumor necrosis factor (Homo sapiens) (UniProt P01375); experiment: BSK_LPS_TNFa: BioMAP Diversity Plus: LPS Assay for Tumour Necrosis Factor alpha (TNFa) Biomarker Activity (AID 2283085); settings: primary human HUVEC with PBMC; actives raise or lower the signal
Procedure, shortened: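 Human umbilical vein endothelial cells co-cultured with PBMC and stimulated with LPS. TNFa was measured by ELISA 24 h after chemical dosing, fitted bidirectionally relative to DMSO.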

[13] = read-out: CD38, CD38 (gene 952); experiment: BSK_SAg_CD38: BioMAP Diversity Plus: SAg Assay for CD38 Biomarker Activity (AID 2283087); settings: primary human HUVEC with PBMC; actives raise or lower the signal
Procedure, shortened: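 Human HUVEC plus PBMC co-culture stimulated with superantigen; CD38 measured by ELISA 24 h after chemical dosing. Fluorescence read-out, bidirectional fit against DMSO; cytotoxicity tracked in parallel by SRB and Alamar Blue.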

[14] = read-out: CD40, CD40 (gene 958); experiment: BSK_SAg_CD40: BioMAP Diversity Plus: SAg Assay for CD40 Biomarker Activity (AID 2283088); settings: primary human HUVEC with PBMC; actives raise or lower the signal
Procedure, shortened: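 CD40 is measured by fluorescence ELISA in an endothelial/PBMC primary human co-culture at 24 h post-dose. Fitting is bidirectional, DMSO baseline. Parallel SRB staining (560 nm) flags cytotoxicity.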

[15] = read-out: CD69, CD69 (gene 969); experiment: BSK_SAg_CD69: BioMAP Diversity Plus: SAg Assay for CD69 Biomarker Activity (AID 2283089); settings: primary human HUVEC with PBMC; actives raise or lower the signal;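 for AC50: cell surface CD69 protein quantified by ELISA with fluorescence detection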
Procedure, shortened: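 Values derive from bidirectional fitting relative to DMSO vehicle. Cells: umbilical vein endothelium plus peripheral blood mononuclear cells, treated 24 h before fluorescent ELISA for CD69.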

[16] = read-out: Monocyte Chemoattractant Protein-1 (MCP1), CCL2 (gene 6347); experiment: BSK_SAg_MCP1: BioMAP Diversity Plus: SAg Assay for Monocyte Chemoattractant Protein-1 (MCP1) Biomarker Activity (AID 2283090); settings: primary human HUVEC with PBMC; actives raise or lower the signal
Procedure, shortened: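 MCP-1 levels in the endothelial–PBMC SAg co-culture were quantified by ELISA at 24 h post-dosing; both increases and decreases versus DMSO scored. Cytotoxicity monitored by SRB total protein in parallel cultures.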

[17] = read-out: E-selectin (Homo sapiens) (UniProt P16581); experiment: BSK_SAg_Eselectin: BioMAP Diversity Plus: SAg Assay for Eselectin Biomarker Activity (AID 2283091); settings: primary human HUVEC with PBMC; actives raise or lower the signal
Procedure, shortened: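 Cell-surface E-selectin is read by ELISA at 24 h in the SAg co-culture of HUVEC and PBMC. Curves are fitted in both directions relative to DMSO. Parallel SRB total-protein staining tracks overt toxicity.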

[18] = read-out: Monokine induced gamma interferon (MIG), CXCL9 (gene 4283); experiment: BSK_SAg_MIG: BioMAP Diversity Plus: SAg Assay for Monokine induced gamma interferon (MIG) Biomarker Activity (AID 2283092); settings: primary human HUVEC with PBMC; actives raise or lower the signal
Procedure, shortened: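 Values reflect bidirectional fitting of ELISA-measured MIG against DMSO vehicle, taken 24 h after dosing of a co-culture of human umbilical vein endothelial cells and peripheral blood mononuclear cells.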

[19] = BSK_SAg_PBMCCytotoxicity: PBMC Cytotoxicity Assessment in the BioMAP Diversity Plus: SAg Assay (AID 2283093); settings: primary human HUVEC with PBMC;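 note: PBMC viability measured as Alamar Blue reduction fluorescence at 546/580 nm; fitted both ways against DMSO so a hit may be loss or gain of signal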;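 for AC50: PBMC superantigen activated with SEB plus TSST-1 one hour after compound addition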
Procedure, shortened: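 Compound added to 75,000 PBMC/well for 1 h; SEB and TSST-1 then added at 20 ng/mL final each; 90 h incubation; Alamar Blue 6 h; read 546/580 nm ex/em. Activity fitted bidirectionally relative to DMSO baseline.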

[20] = read-out: Vascular cell adhesion molecule 1 (VCAM1), VCAM1 (gene 7412); experiment: BSK_LPS_VCAM1: BioMAP Diversity Plus: LPS Assay for Vascular cell adhesion molecule 1 (VCAM1) Biomarker Activity (AID 2283086); settings: primary human HUVEC with PBMC; actives raise or lower the signal
Procedure, shortened: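 Human umbilical vein endothelial cells co-cultured with PBMC and stimulated with LPS; VCAM-1 measured by ELISA 24 h after dosing. Bidirectional curve fitting against DMSO baseline; cytotoxicity tracked in parallel by SRB total-protein staining.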

Measured: AC50

Chain of Tumor necrosis factor (Homo sapiens) (P01375 whole entry, looked up): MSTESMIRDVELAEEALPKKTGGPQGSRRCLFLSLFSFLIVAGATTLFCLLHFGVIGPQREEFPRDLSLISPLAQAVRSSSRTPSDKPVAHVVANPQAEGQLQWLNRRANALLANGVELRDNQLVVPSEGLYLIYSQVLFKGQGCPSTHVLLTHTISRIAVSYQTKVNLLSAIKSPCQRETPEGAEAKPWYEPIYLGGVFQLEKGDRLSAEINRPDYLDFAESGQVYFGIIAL
Chain of E-selectin (Homo sapiens) (P16581 whole entry, looked up): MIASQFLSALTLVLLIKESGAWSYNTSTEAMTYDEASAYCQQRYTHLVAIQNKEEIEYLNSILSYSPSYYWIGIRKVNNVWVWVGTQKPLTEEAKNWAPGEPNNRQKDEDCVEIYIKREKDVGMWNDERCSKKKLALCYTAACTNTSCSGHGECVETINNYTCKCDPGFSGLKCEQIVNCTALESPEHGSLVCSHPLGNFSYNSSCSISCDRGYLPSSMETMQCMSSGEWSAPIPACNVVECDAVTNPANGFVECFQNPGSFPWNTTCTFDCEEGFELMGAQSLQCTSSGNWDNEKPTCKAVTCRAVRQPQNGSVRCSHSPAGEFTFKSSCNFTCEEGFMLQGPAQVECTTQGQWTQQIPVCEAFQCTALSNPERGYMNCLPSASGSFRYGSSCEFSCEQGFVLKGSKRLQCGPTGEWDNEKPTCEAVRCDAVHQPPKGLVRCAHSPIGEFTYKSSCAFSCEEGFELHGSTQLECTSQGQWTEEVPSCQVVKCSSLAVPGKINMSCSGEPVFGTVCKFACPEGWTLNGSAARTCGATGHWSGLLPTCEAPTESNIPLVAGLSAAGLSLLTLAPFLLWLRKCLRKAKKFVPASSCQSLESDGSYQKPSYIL

CC(C)COC(=O)c1ccccc1C(=O)OCC(C)C
active: [9] 9.78 µM | [15] 20 µM | [17] 20 µM | [19] 37 µM
not listed: [20]
inactive: all other assays above

Cc1ccc(N)c(N)c1
active: [1] 9.74 µM | [9] 20 µM | [10] 11.5 µM | [14] 7.11 µM
not listed: [17] | [20]
inactive: all other assays above

Nc1ccc(Cc2ccc(N)cc2)cc1
active: [9] 8.34 µM
not listed: [17] | [20]
inactive: all other assays above

CN(C)c1ccc(C(=O)c2ccc(N(C)C)cc2)cc1
active: [3] 17 µM | [5] 6.12 µM | [6] 13.4 µM | [9] 2.63 µM | [13] 20 µM
not listed: [17] | [20]
inactive: all other assays above

CCCCCCCCn1sccc1=O
active: [1] 12.4 µM | [2] 11.2 µM | [3] 5.76 µM | [4] 9.25 µM | [5] 9.78 µM | [6] 20.8 µM | [7] 4.97 µM | [8] 6.88 µM | [9] 0.857 µM | [10] 7.58 µM | [11] 4.04 µM | [12] 1.04 µM | [13] 7.73 µM | [14] 10.2 µM | [15] 10.7 µM | [16] 11.7 µM | [18] 14.2 µM | [19] 3.84 µM

Clc1ccc(C(c2ccc(Cl)cc2)C(Cl)Cl)cc1
active: [1] 10.2 µM | [2] 11.6 µM | [3] 29 µM | [4] 30.3 µM | [7] 28.6 µM | [8] 35.2 µM | [9] 28.5 µM | [10] 25.6 µM | [11] 37.8 µM | [12] 31.7 µM | [20] 30.5 µM | [13] 29.3 µM | [14] 26.2 µM | [15] 29.9 µM | [16] 34.2 µM | [18] 35.6 µM | [19] 14.3 µM

Nc1ccc([N+](=O)[O-])cc1
not listed: [20]
inactive: all other assays above

c1ccc(C2CO2)cc1 (stereo not drawn)
not listed: [17] | [20]
inactive: all other assays above

CC(C)(C)C(O)(CCc1ccc(Cl)cc1)Cn1cncn1 (stereo not drawn)
not listed: [17] | [20]
inactive: all other assays above
